# Bioassay records from PubChem BioAssay.
# An excerpt weighted towards active compounds, which were near 3% of everything screened.
# Rv3671c protease: inhibits the M. tuberculosis serine protease Rv3671c. P9WHR9. inhibition, % at 5.96 µM. actives 0.048% (n = 320,000). AID 2606; in the data active = inhibition above about 38%;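 also: extracellular domain of Rv3671c used as enzyme; 0% = enzyme with DMSO and 100% = no enzyme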
# Target sequence (P9WHR9 whole entry, looked up, the tested form may be a part): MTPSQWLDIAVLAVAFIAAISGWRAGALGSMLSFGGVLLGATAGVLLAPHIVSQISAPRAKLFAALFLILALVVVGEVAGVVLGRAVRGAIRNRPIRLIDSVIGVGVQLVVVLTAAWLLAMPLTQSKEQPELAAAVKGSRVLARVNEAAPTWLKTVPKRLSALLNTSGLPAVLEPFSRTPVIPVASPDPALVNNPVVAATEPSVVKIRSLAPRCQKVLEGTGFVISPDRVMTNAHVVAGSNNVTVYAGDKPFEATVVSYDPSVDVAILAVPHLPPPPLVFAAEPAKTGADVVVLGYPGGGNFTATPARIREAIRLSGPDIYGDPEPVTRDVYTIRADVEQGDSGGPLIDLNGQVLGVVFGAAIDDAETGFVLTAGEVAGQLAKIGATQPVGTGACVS
# FadD28 FP inh: blocks FadD28 binding to the bisubstrate probe. actives 0.22% (n = 360,000). AID 588549. inhibition, % at 12.5 µM. fluorescence polarization; in the data active = inhibition above about 8.5%, passing the limit was not always enough
# Mtb FBA inh: inhibits M. tuberculosis FBA enzyme. inhibition, % at 1 µM. actives 2.3% (n = 360,000). P9WQA3. purified M. tuberculosis FBA, fluorescence read-out;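 also: 0% = vehicle and 100% = reference inhibitor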
# GDH-TPI counter-1: counter-screen for M. tuberculosis FBA inhibitors: GDH-TPI coupled enzymes; actives 1.2% (n = 360,000); GDH-TPI coupled enzyme counterscreen, NADH absorbance; AID 588335; inhibition, % at 4.8 µM; in the data active = inhibition above about 30%;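 also: 0% = DMSO wells and 100% = wells lacking the enzyme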
# BioA inh: blocks M. tuberculosis BioA enzyme activity; purified M. tuberculosis BioA enzyme, plate reader; inhibition, % at 9.99 µM; actives 0.096% (n = 360,000); AID 602481; in the data active = inhibition above about 40%
# Mtb FBA inh conf: Mtb FBA inhibition, confirmed; shares compounds with Mtb FBA inh; purified M. tuberculosis FBA, fluorescence read-out; inhibition, % at 1 µM; actives 78% (n = 5,600);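 also: 0% = vehicle wells and 100% = reference inhibitor wells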
# GDH-TPI counter-2: GDH-TPI inhibition counter-screen for FBA inhibitors | shares compounds with Mtb FBA inh | actives 81% (n = 5,600) | GDH-TPI coupled enzyme counterscreen, fluorescence | inhibition, % at 1 µM; in the data active = inhibition above about 10%
# * marks the source's active call; other numbers are inactive results; ? = inconclusive; / = not tested or not shown; + = active, no number. Rule as the data show it, unless noted: active = inhibition above about 27%; inactive = the rest.
SMILES,Rv3671c protease,FadD28 FP inh,Mtb FBA inh,GDH-TPI counter-1,BioA inh,Mtb FBA inh conf,GDH-TPI counter-2
COc1ccc(NC(=O)Nc2ccc3c(c2)C(=O)N([C@@H](C)CO)C[C@@H](C)[C@H](CN(C)Cc2ccc(C(=O)O)cc2)OCCCC[C@@H](C)O3)cc1,/,/,/,/,2.3,/,/
O=C(COC(=O)c1ccc(O)cc1)Nc1cc(C(F)(F)F)ccc1N1CCOCC1,-2.7,-1.2,3.4,-2.9,-0.9,/,/
Nc1cc2nc[nH]c2cc1N,/,-0.8,31.8*,10.5,/,54.5*,50.5*
COC(=O)c1ccccc1NC(=O)/C=C/C(=O)O,8.2,-0.5,6.9,4.8,-2.1,/,/
COc1ccc(-c2cc(-c3nc4ccccn4c3NCc3ccccc3)ccc2OC)cc1,0.5,-2.4,36.3*,-2.5,-0.3,166.5*,136.3*
CC(C)NC(=O)Nc1ccc2c(c1)C(=O)N([C@@H](C)CO)C[C@@H](C)[C@H](CN(C)Cc1ccncc1)O2,/,/,/,/,-1.1,/,/
CC1=CC2=NC(=O)CC(C)(C(=O)N(CC(=O)NC(C)(C)C)Cc3cccs3)N2C=C1 (stereo unspecified),-0.2,-0.6,101.0*,20.0,-1.1,148.9*,125.0*
O=C(CSc1nnc(SCc2ccc(Cl)cc2)s1)N/N=C/c1ccc(Cl)cc1Cl,1.0,-4.1,0.3,-1.2,/,/,/
C[C@@H]1CCCCO[C@H](CN(C)C(=O)Nc2ccc(F)cc2)[C@@H](C)CN([C@@H](C)CO)C(=O)c2cc(NC(=O)c3ccccc3)ccc2O1,/,/,/,/,-1.5,/,/
CN(C)CCCNC(=O)C[C@H]1C[C@H](C(=O)N2CCOCC2)[C@@]2(C)c3[nH]c4cc(-c5ccco5)ccc4c3CCN2C1=O,/,-0.5,33.1*,12.5,0.3,135.4*,109.7*
Cn1c2ccccc2c2cc(C(=O)N3CCN(CCO)CC3)sc21,4.1,-0.3,29.0*,17.8,2.1,121.6*,90.1*
CC(C)NC(=O)Nc1ccc2c(c1)C(=O)N([C@H](C)CO)C[C@H](C)[C@@H](CN(C)CC1CC1)OCCCC[C@H](C)O2,/,/,/,/,-1.5,/,/
FC(F)(F)c1cc(-c2cccs2)nc(-n2cc(Cl)cn2)n1,-0.4,-0.6,30.2*,19.7,-1.4,40.8*,35.2*
O=C(c1cccnc1)N1CCC(Oc2ccc(C(=O)N3CCCC(O)C3)cc2)CC1 (stereo unspecified),-6.9,0.1,27.9*,2.8,-0.7,57.6*,30.4*
CN1CC=C2C(C#N)=C(N)C(C#N)(C#N)[C@H](c3cccc(Cl)c3)C2C1 (stereo partly specified),3.8,-2.0,28.5*,12.4,-8.6,8.8,-0.5
COC(=O)/C=c1\[nH]c2nnc(C)n2c1=O,-1.3,0.7,84.3*,9.3,/,+,+
CC(C)OC(=O)c1c(N)n(Cc2ccco2)c2nc3ccccc3nc12,-2.1,0.1,43.5*,-13.7,-1.5,130.8*,97.5*
Cc1c(OC(C)C(=O)NCCN2CCOCC2)ccc2c3c(c(=O)oc12)CCC3 (stereo unspecified),-7.5,-4.4,24.8,-0.9,38.8,/,/
C[C@@H]1CN([C@@H](C)CO)C(=O)c2cc(NC(=O)Cc3ccccc3)ccc2O[C@@H](C)CCCCO[C@@H]1CN(C)Cc1ccccc1,/,/,/,/,4.8,/,/
COc1ccc(C(=O)N2C(=S)NC(=O)/C2=C\c2ccc(C)cc2)cc1,-38.1,0.1,-0.9,24.3,/,/,/
COc1cc(CCC(=O)NCc2ccc(F)cc2)cc(OC)c1OC,9.3,/,33.4*,1.9,-2.0,53.8*,47.0*
O=C(C[C@@H]1C=C[C@H](NC(=O)C2CCC2)[C@H](CO)O1)NCc1ccccc1Cl,/,/,/,/,1.8,/,/
COc1cccc2c1cc1c(=O)n(CC(=O)N3CCN(c4cccc(C)c4C)CC3)nc(C)n12,/,0.5,7.0,0.9,0.3,/,/
COCCN(C(=O)CSc1nnc(-c2ccc(C)c(C)c2)o1)c1c(N)n(CC(C)C)c(=O)[nH]c1=O,1.0,-2.1,-2.2,-3.5,-0.5,/,/
CC1(C)Oc2ccc3ccc(=O)oc3c2[C@H](O)[C@H]1O,-3.5,-0.2,57.6*,17.9,-2.2,68.9*,58.5*
SMILES,Rv3671c protease,FadD28 FP inh,Mtb FBA inh,GDH-TPI counter-1,BioA inh,Mtb FBA inh conf,GDH-TPI counter-2
COCCCNC(=O)C[C@H]1C[C@H](C(=O)N(C(C)C)C(C)C)[C@@]2(C)c3[nH]c4cc(-c5ccco5)ccc4c3CCN2C1=O,/,-0.8,31.5*,11.5,-3.7,128.1*,104.4*
Cc1c(Br)c(=O)oc2c(C)c(O)ccc12,-9.9,-0.1,40.6*,13.5,/,196.2*,168.8*
C[C@H](CO)N1C[C@H](C)[C@@H](CN(C)C(=O)CC2CC2)Oc2cc(-c3cccnc3)ccc2S1(=O)=O,/,/,/,/,4.4,/,/
CC1(C)Oc2ccc3ccc(=O)oc3c2/C(=C/O)C1=O,5.8,?,43.5*,20.3,2.9,153.5*,119.2*
Cc1c(OC(C)C(=O)NCCCN2CCOCC2)ccc2c3c(c(=O)oc12)CCCC3 (stereo unspecified),-5.0,-2.8,27.2*,-0.4,1.1,48.0*,38.3*
Cc1noc(C)c1NC(=O)N(C)C[C@H]1Oc2ccc(NS(C)(=O)=O)cc2C(=O)N([C@@H](C)CO)C[C@H]1C,/,/,/,/,-2.9,/,/
O=C(C[C@H]1C=C[C@H](NS(=O)(=O)c2ccc(F)cc2)[C@H](CO)O1)NC1CCC1,/,/,/,/,-1.2,/,/
O=[N+]([O-])c1ccc(O)c(C=Nc2cccc3ccccc23)c1,-1.1,-2.5,23.1,15.4,-1.7,/,/
C[C@H](CO)N1C[C@H](C)[C@H](CN(C)Cc2ccccc2)Oc2ncc(-c3ccc(F)cc3)cc2C1=O,/,/,/,/,0.4,/,/
N#Cc1cccc(C#N)c1NCC1CCCO1 (stereo unspecified),5.5,0.0,96.7*,12.7,-1.3,184.5*,121.7*
O=C(C[C@@H]1C[C@H]2c3cc(NC(=O)NC4CCCC4)ccc3O[C@H]2[C@H](CO)O1)NCc1ccccc1F,/,/,/,/,0.4,/,/
CCCCCCn1c(-c2cccs2)n[nH]c1=S,-10.0,-2.0,47.7*,183.3*,1.6,-3.8,-7.4
O=c1c2ccccc2n(CC(O)CN2CCOCC2)c2ccccc12 (stereo unspecified),-3.5,-0.9,32.9*,6.9,-1.2,5.2,-1.0
COc1ccc(NC(=O)Nc2cccc3c2O[C@@H](CN(C)Cc2ccncc2)[C@@H](C)CN([C@@H](C)CO)C3=O)cc1,/,/,/,/,1.7,/,/
O=C(O)CCNC(=O)/C(=C/C=C/c1ccccc1)NC(=O)c1ccccc1,-6.9,-1.8,-1.3,17.6,/,/,/
CCCc1cc(=O)oc2cc(OCC(=O)NC(Cc3ccc(Cl)cc3)C(=O)O)ccc12 (stereo unspecified),-5.1,-5.1,17.9,2.0,0.7,/,/
CN(C)c1ccc(-c2ccnc3c2CC(C)(C(=O)NCc2ccc(F)c(F)c2)O3)cc1 (stereo unspecified),/,-4.0,43.8*,24.8,-0.7,103.2*,77.7*
COCCOC(=O)C1=C(C)NC2=C(C(=O)CC(C)(C)C2)C1c1cccnc1 (stereo unspecified),-5.5,-1.6,38.7*,0.9,5.5,+,+
